Assay results from PubChem BioAssay.
Calls of active or inactive are those of the source. Unless noted, how the calls were made is not given here.

Columns and labels:
[1] = anti-His antibody binders, primary screen, artefact control for SMM control protein annotation, biochemical, small-molecule microarray, 635 nm fluorescence (AID 1128); settings: anti-His Alexa647 antibody binding, higher = more signal;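 further: score merges feature fluorescence with signal-to-noise for each printed compound spot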
[2] = tested on: Human papillomavirus type 1a E7 protein (residues 1-88); assay: HPV1a E7 small-molecule binders, primary screen, biochemical, small-molecule microarray, residues 1-88, 635 nm (AID 1129); settings: small-molecule microarray binding, fluorescence 635 nm; higher = more signal
[3] = target: Focal adhesion kinase 1 (Homo sapiens) (UniProt Q05397); assay: small-molecule microarray binders of FAK, primary screen, biochemical, 635/667 nm fluorescence, BSA, DTT (AID 1130); settings: PTK2 binding, 635 nm fluorescence, higher = more signal;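 further: composite of spot emission at 667 nm and signal to noise over triplicate slides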
[4] = tested on: Fibrinogen (Alexa647-labelled); assay: fibrinogen binders on compound microarrays, profiling panel, artefact control for SMM control-protein annotation, biochemical, small-molecule microarray, 635/667 nm fluorescence (AID 1131); settings: fibrinogen-A647 binding fluorescence, higher = more signal;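 further: z-score merges 667 nm fluorescence with per-spot signal-to-noise over triplicate slides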
[5] = target: Follistatin (Homo sapiens) (UniProt P19883); assay: follistatin binders on small-molecule microarrays, primary screen, biochemical, small-molecule microarray, 635/667 nm fluorescence (AID 1132); settings: FST binding, 635 nm fluorescence, higher = more signal
[6] = target: Fibroblast growth factor 2 (Homo sapiens) (UniProt P09038); assay: FGF2 binders on small-molecule microarrays, primary screen, biochemical, small-molecule microarray, 635/667 nm fluorescence (AID 1133); settings: small-molecule microarray binding, FGF2, fluorescence 635/667; higher = more signal
[7] = mitochondrial membrane potential change in A549 cells, profiling panel, cell-based, JC-1 fluorescence, basal, 24 h, 100 nL (AID 1138); settings: higher = more signal;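 further: A549 lung adenocarcinoma cells under basal conditions with no added stimulus; test concentration not given here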
[8] = tested on: Lefty1; assay: Lefty1 binders on small-molecule microarrays, primary screen, biochemical, small-molecule microarray, 635/667 nm fluorescence (AID 1139); settings: small-molecule microarray binding, fluorescence 635/667; higher = more signal
[9] = tested on: wheat germ agglutinin (Triticum aestivum), Alexa647-labelled; assay: wheat germ agglutinin binders on compound microarrays, profiling panel, artefact control for SMM control-protein annotation, biochemical, small-molecule microarray, 635/667 nm fluorescence (AID 1140); settings: WGA-A647 binding, 635 nm fluorescence, higher = more signal;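 further: score merges 667 nm feature emission with signal to noise over triplicate slides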
[10] = target: Luciferin 4-monooxygenase (Photinus pyralis) (UniProt P08659); assay: firefly luciferase enzyme inhibitors, primary screen, biochemical, luminescence, purified enzyme, 2006 set (AID 1141); settings: SteadyGlo luminescence, 30 min, higher = more signal, called active from +8 up or from −8 down;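 further: cell-free assay with purified firefly luciferase at 100 ng per well in PBS; test concentration not given here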
[11] = tested on: Wnt5a (protein binding on small-molecule microarray); assay: Wnt5a binders on small-molecule microarray, primary screen, biophysical, 635/667 nm fluorescence (AID 1142); settings: 635 nm fluorescence, higher = more signal;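 further: fluorescence read at 667 nm with signal to noise per printed feature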
[12] = cell viability in Huh7 cells, primary screen, cytotoxicity control for HCV replication inhibitor project, CellTiter-Glo luminescence, basal, 48 h (AID 1143); settings: Huh7 HCV replicon, higher = more signal, called active from +8 up or from −8 down;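 further: Huh7 hepatoma cells carrying a hepatitis C replication reporter with no stimulus; test concentration not given here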
[13] = P. aeruginosa biofilm formation inhibitors, primary screen, PAO1 strain, BacTiter-Glo luminescence, LB-PBS (AID 1144); settings: 12 h, higher = more signal
[14] = CREB reporter modulators without forskolin, primary screen, cell-based, PC12, CRE-LacZ reporter, unstimulated (AID 1145); settings: no forskolin, luminescence, 4.5 h, higher = more signal, called active from +8 up or from −8 down
[15] = CREB reporter modulators under forskolin, primary screen, cell-based, PC12, CRE-LacZ reporter, forskolin-stimulated (AID 1146); settings: luminescence, 4.5 h, higher = more signal, called active from +8 up or from −8 down;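 further: PC12 cells with 6xCRE LacZ reporter stimulated by forskolin 10 µM; beta-galactosidase reporter signal reflecting CREB driven transcription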
[16] = target: Streptavidin (Streptomyces avidinii) (UniProt P22629); assay: streptavidin binders on small-molecule microarray, primary screen, artefact control for SMM compound annotation, biophysical, 635/667 nm fluorescence (AID 1147); settings: streptavidin binding, higher = more signal;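 further: signal reflects streptavidin binding to arrayed compounds as a control protein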
[17] = small-molecule binders of probe aInhba, primary screen, biochemical, small-molecule microarray, 635/667 nm fluorescence (AID 1148); settings: higher = more signal;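 further: score merges 667nm spot fluorescence with signal-to-noise for antibody binding to printed compounds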
[18] = target: Torsin-1A (Homo sapiens) (UniProt O14656); assay: torsin A binders from cell lysate, primary screen, small-molecule microarray, wild-type, 635/667 nm (AID 1149); settings: COS7 hTOR1A-WT lysate, 635 nm fluorescence, higher = more signal
[19] = target: Torsin-1A (Homo sapiens) (UniProt O14656); assay: small-molecule binders of mutant TOR1A in lysate, primary screen, cell lysate, small-molecule microarray, COS7 lysate, 635/667 nm fluorescence (AID 1150); settings: COS7 hTOR1A mutant lysate, 635 nm fluorescence, higher = more signal;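 further: score pools 667 nm emission and signal to noise measuring lysate protein binding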
[20] = tested on: Sonic hedgehog protein (Shh); assay: small-molecule binders of Shh protein, primary screen, biochemical, small-molecule microarray, 635/667 nm fluorescence (AID 1151); settings: small-molecule microarray binding, 635 nm fluorescence; higher = more signal;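 further: Shh protein binding to compounds spotted on small-molecule microarray slides; score combines spot fluorescence intensity with signal-to-noise across triplicate slides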

Streptavidin (Streptomyces avidinii), sequence (P22629 whole entry, looked up): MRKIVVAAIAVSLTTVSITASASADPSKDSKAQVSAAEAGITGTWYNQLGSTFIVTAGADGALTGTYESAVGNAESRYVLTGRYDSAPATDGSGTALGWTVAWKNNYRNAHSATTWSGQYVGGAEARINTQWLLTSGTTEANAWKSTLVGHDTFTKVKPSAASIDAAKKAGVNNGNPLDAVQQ
Fibroblast growth factor 2 (Homo sapiens), sequence (P09038 whole entry, looked up): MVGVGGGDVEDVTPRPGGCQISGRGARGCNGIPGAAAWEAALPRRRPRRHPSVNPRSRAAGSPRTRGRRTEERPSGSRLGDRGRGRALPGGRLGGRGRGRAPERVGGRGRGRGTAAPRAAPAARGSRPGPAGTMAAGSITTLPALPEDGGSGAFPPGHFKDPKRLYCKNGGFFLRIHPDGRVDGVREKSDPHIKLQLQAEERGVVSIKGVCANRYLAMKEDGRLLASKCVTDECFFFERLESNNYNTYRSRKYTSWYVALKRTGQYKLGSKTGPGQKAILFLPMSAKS
Torsin-1A (Homo sapiens), sequence (O14656 whole entry, looked up): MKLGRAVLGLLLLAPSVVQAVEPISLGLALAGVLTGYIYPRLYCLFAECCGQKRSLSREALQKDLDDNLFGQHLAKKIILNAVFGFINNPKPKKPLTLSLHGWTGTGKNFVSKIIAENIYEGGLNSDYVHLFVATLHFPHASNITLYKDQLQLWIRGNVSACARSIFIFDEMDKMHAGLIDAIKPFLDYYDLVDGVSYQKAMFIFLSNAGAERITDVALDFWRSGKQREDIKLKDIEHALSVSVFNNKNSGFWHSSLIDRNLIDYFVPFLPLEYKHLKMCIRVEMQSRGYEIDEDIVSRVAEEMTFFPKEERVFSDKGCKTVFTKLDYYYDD
Follistatin (Homo sapiens), sequence (P19883 whole entry, looked up): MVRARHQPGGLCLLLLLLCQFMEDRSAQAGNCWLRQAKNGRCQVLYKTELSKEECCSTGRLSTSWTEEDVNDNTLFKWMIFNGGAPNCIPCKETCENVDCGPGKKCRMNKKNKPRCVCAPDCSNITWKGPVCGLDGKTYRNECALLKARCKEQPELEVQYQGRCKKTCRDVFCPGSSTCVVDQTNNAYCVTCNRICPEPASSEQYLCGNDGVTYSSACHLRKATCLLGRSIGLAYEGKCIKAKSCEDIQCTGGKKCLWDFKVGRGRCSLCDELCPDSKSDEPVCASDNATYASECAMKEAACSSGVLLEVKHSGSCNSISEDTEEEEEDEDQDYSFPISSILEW
Focal adhesion kinase 1 (Homo sapiens), sequence (Q05397 whole entry, looked up): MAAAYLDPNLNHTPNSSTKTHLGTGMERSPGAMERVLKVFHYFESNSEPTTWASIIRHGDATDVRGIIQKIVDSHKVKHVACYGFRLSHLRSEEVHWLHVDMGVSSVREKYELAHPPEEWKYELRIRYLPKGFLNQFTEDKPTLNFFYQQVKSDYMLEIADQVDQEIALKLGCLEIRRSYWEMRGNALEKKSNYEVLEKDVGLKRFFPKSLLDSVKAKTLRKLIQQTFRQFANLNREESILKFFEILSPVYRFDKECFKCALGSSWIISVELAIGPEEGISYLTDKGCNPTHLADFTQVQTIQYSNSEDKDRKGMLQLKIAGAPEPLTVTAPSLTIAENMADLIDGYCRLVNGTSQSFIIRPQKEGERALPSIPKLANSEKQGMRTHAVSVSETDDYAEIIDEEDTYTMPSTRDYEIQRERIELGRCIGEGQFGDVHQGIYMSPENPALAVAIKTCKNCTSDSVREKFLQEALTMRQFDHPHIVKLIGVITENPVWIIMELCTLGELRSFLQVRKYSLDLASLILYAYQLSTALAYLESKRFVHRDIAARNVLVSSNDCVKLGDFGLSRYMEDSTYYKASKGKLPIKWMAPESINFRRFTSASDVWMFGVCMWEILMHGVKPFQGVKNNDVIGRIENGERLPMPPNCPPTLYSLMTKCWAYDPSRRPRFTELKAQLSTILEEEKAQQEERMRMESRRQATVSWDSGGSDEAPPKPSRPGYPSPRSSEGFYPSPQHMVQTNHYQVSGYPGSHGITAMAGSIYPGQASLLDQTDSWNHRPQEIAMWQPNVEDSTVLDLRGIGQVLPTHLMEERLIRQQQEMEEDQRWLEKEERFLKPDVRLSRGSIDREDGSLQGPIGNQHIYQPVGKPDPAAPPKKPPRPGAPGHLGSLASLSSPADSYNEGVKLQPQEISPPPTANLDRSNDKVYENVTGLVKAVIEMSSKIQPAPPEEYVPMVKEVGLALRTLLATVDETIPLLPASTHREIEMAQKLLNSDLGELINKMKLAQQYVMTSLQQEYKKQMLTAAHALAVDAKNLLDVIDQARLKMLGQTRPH
Luciferin 4-monooxygenase (Photinus pyralis), sequence (P08659 whole entry, looked up): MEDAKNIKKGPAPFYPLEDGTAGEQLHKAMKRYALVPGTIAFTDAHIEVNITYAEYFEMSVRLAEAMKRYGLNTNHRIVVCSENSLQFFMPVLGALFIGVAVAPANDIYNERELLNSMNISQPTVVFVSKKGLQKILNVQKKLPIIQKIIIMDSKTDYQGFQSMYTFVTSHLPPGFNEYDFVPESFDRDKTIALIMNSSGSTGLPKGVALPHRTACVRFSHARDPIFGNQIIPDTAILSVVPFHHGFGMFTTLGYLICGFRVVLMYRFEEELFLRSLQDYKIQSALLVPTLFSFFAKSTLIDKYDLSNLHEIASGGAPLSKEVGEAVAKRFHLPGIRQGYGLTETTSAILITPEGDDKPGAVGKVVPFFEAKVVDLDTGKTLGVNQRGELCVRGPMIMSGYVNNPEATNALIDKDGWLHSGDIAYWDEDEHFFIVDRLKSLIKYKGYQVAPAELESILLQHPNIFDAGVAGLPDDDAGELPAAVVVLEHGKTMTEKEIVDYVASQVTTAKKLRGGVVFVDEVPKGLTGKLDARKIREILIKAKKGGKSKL

SMILES	composite z-score [1]	composite z-score [2]	composite z-score [3]	composite z-score [4]	composite z-score [5]	composite z-score [6]	z-score [7]	composite z-score [8]	composite z-score [9]	z-score [10]	composite z-score [11]	z-score [12]	z-score [13]	z-score [14]	z-score [15]	composite z-score [16]	composite z-score [17]	composite z-score [18]	composite z-score [19]	composite z-score [20]
COC(=O)C(CC#Cc1ccc2c(c1)[C@]1(C(=O)N2)[C@H](C(=O)O)[C@H]2C(=O)O[C@H](c3ccccc3)[C@H](c3ccccc3)N2[C@@H]1c1ccc(O)cc1)C(=O)OC	1.54	-0.133	-0.13	-0.422	-0.0501	-0.328	-0.573	-0.574	-0.163	0.217 (inactive)	-0.265	0.674 (inactive)	-0.208 (inactive)	-0.467 (inactive)	-0.686 (inactive)	-0.641	-0.0405	-0.21	0.446	-0.613
COc1ccc([Si](C)(C)[C@H]2[C@H](CC(=O)N3Cc4ccccc4C[C@H]3CO)O[C@@]3(C(=O)N(Cc4ccc(N5CCC5=O)cc4)c4ccccc43)[C@@H]2C)cc1	1.72	1.13	1.12	0.42	1.33	1.32	1.11	1.56	0.104	0.511 (inactive)	0.66	-6.48 (inactive)	0.522 (inactive)	0.656 (inactive)	-0.317 (inactive)	0.679	0.256	1.27	0.574	1.85
C=CC[C@@]1(C(=O)NCc2ccccc2)N=C(c2ccc(OCCCO)cc2)O[C@@H]1c1ccccc1N=[N+]=[N-]	2.41	1.24	0.649	0.993	1.28	0.281	0.444	0.11	1	-8.72 (active)	0.465	-2.73 (inactive)	-0.291 (inactive)	3.85 (inactive)	0.34 (inactive)	1.15	0.174	1.23	0.762	-0.245
C=CCNC(=O)[C@H]1[C@@H]2C(=O)O[C@@H](c3ccccc3)[C@@H](c3ccccc3)N2[C@@H](c2ccccc2OCCO)[C@]12C(=O)Nc1ccc(C#CC3=CCCCC3)cc12	0.971	1.17	0.26	0.783	1.16	1.21	-0.856	0.681	0.394	-1.19 (inactive)	0.291	-6.47 (inactive)	1.64 (inactive)	0.484 (inactive)	1.05 (inactive)	0.0808	0.0074	1.23	1.14	1.61
CN(C)C(=O)[C@]1(Cc2ccccc2N=[N+]=[N-])N=C(c2ccc(OCCCO)cc2)O[C@@H]1c1ccccc1	1.03	1.22	0.633	0.882	1.31	1.58	1.71	0.0484	0.986	-1.08 (inactive)	0.8	-4.59 (inactive)	1.77 (inactive)	0.69 (inactive)	-2.15 (inactive)	1.4	0.0928	-0.09	0.902	0.0763
CN(C)C(=O)[C@]1(Cc2ccccc2CN=[N+]=[N-])N=C(c2ccc(OCCCO)cc2)O[C@@H]1c1ccccc1CN=[N+]=[N-]	1.17	1.25	0.44	0.969	1.28	0.355	0.0653	1.06	1.09	-0.554 (inactive)	0.49	-5.26 (inactive)	-0.611 (inactive)	1.31 (inactive)	-0.394 (inactive)	0.61	0.461	1.14	0.917	1.11
COc1cc2c(cc1OC)CN(C(=O)[C@H]1[C@@H]3C(=O)O[C@@H](c4ccccc4)[C@@H](c4ccccc4)N3[C@@H](c3ccc(O)cc3)[C@]13C(=O)Nc1ccc(C#CCNC(N)=O)cc13)CC2	-0.327	-0.0403	0.0099	-0.231	1.29	0.967	-0.73	0.669	0.344	0.8 (inactive)	0.438	-0.431 (inactive)	-1.68 (inactive)	-1.01 (inactive)	-0.638 (inactive)	-0.283	0.0357	0.437	0.0805	0.74
O=C1NC(=O)C2C1C=CC(C(O)Cc1ccccc1)N2Nc1ccc(Cl)cc1Cl (stereo not given)	0.432	-0.364	0.247	0.773	0.178	-0.644	2.92	-0.695	0.834	0.981 (inactive)	-0.209	-0.0389 (inactive)	-0.171 (inactive)	0.44 (inactive)	0.115 (inactive)	0.889	0.0345	-0.0973	1.12	-0.546
O=C1OCCC/C=C\[C@H]2OC34C=CCN(Cn5nnc6ccccc65)C(=O)[C@H]3N(CCO)C(=O)[C@@H]4C12 (stereo not given in full)	0.893	-0.318	-0.344	-1.27	-0.481	-1.36	-0.438	-0.368	0.556	1.27 (inactive)	-0.212	-0.363 (inactive)	-2.05 (inactive)	-1.58 (inactive)	-0.713 (inactive)	-0.712	0.8	-2.75	-1.23	-0.533
